Wnt act: Wnt/beta-catenin pathway activators, primary screen, cell-based, plate reader, single point. 300,000 compounds, 1.2% hits. activation, % at 9.35 µM. Wnt/beta-catenin reporter cell assay, activator. AID 743398, 2014; in the data active means activation above about 30%, passing the limit was not always enough
esBAF inh: Bmi1 luciferase reporter increase in mESCs, primary screen, esBAF inhibitor project, mouse ES cells, Bmi1 luciferase knock-in, single point | 350,000 compounds, 2% hits | reporter increase, % at 12.5 µM | AID 602393, 2012 | 24 h; 100% = twice the neutral-well signal; in the data active means activation above about 40%;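 further: a rise in the Bmi1 reporter signal indicates esBAF inhibition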
MLL AF4-AF9 inh: inhibitors of AF4 peptide binding to AF9, primary screen, biochemical, AlphaScreen, biotin-AF4 peptide, FLAG-AF9, single point; 350,000 compounds, 0.47% hits; Protein AF-9 (Homo sapiens), P42568; inhibition, % at 10 µM;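 active means every replicate reaching a set inhibition limit, whatever the replicate mean, cut at about 25% in these data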
Target sequence (P42568 whole entry, looked up): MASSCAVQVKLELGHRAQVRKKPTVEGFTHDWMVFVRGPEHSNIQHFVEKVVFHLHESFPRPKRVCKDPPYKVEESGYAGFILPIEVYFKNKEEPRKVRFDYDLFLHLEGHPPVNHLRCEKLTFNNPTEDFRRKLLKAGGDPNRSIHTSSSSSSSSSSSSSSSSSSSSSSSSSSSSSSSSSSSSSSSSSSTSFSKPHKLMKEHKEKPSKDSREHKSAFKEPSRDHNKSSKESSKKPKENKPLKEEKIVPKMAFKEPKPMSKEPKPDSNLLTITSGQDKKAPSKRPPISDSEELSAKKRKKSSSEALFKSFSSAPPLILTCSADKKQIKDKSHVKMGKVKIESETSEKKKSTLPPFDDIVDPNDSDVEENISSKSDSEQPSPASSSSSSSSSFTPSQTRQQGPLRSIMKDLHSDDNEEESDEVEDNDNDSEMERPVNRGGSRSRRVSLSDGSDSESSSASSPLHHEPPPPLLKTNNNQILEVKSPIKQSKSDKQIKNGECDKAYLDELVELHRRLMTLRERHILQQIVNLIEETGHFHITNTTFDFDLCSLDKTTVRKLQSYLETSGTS
Ecoli rRNA inh: reduced GFP signal of wild-type E. coli, primary screen, bacterial rRNA inhibitor project, GFP/RFP fluorescence, OD600, single point. E. coli WT GFP vs humanized-ribosome RFP mutants, 24 h; hits give low values; DMSO median 0, no signal -100. GFP signal change (wild-type ribosome), % (concentration not given with the values). 350,000 compounds, 1.6% hits. AID 720706, 2013;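 active means significant combined selectivity score with lowered wild-type GFP, culture density cut under 30%, mutant RFP and density less affected; inactive means any of these conditions unmet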
MITF act: activators of MITF-driven TRPM1 promoter reporter, primary screen, cell-based, SK-MEL-5, luciferase, single point; SK-MEL-5 TRPM1-promoter luciferase, 24 h; % of positive control, neutral wells = 0; activation, % at 12.5 µM; 300,000 compounds, 0.75% hits; AID 588334, 2011;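 active means mean activation of at least 80% with every replicate also reaching 80%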
Each line names hits and unclear results; the compound was inactive in the other large screens. Only some compounds are listed: those with a hit (about 3.7% of all), similar ones and a draw of the others.

COc1ccc(C2CC(c3ccc(Cl)cc3)=NN2C(C)=O)cc1 (stereo not drawn)	esBAF inh 52
Cn1cccc1C1C(C#N)=C(N)OC2=C1C(=O)CCC2 (stereo not drawn)	none (no result: MITF act)
O=C(Nc1ccc2c(c1)OCCO2)C1CCCN1C(=O)Nc1ccccc1 (stereo not drawn)	none
COc1ccc(/C(C#N)=C/c2ccccn2)cc1	Wnt act 33
Cc1ccc(-c2c[n+](CC(=O)Nc3nc(-c4ccccc4)cs3)c3n2CCC3)cc1	Ecoli rRNA inh -47 (no result: esBAF inh)
CC(C)c1ccc(/C=N/NC(=O)c2c(Cl)cnn2C)cc1	MITF act 93 (no result: Wnt act, esBAF inh, MLL AF4-AF9 inh, Ecoli rRNA inh)
CN(CC(=O)N(C)CC(=O)Nc1c(Cl)cccc1Cl)Cc1ccc(Br)s1	none
C[C@@H]1CN([C@H](C)CO)C(=O)Cc2cc(NC(=O)C3CCCCC3)ccc2O[C@H]1CN(C)C(=O)Nc1ccc2c(c1)OCO2	esBAF inh 52 (no result: Wnt act, MITF act)
O=C(Nc1ccc(F)c(F)c1)c1ccccc1	esBAF inh 42
COc1ccc(-c2cnc(C(O)c3ccc(-c4ccccc4)cc3)[nH]2)cc1 (stereo not drawn)	none (no result: MITF act)
CCC1=Nc2cc(C(=O)NCc3cccnc3)ccc2Sc2ccc(C)cc21	Ecoli rRNA inh -22 (no result: esBAF inh)
COc1ccc(-c2nnc(NC(=O)C(C)C)s2)c(OC)c1	Wnt act 34, esBAF inh 42
N#Cc1ccccc1S(=O)c1ccccc1C(=O)Nc1ccccc1 (stereo not drawn)	none
O=C(N/N=C/c1cccnc1)c1sc2ccccc2c1Cl	none
COc1ccc(S(=O)(=O)Nc2ccc3c(c2)C(=O)N([C@@H](C)CO)C[C@H](C)[C@@H](CN(C)C(=O)Nc2ccc(C(F)(F)F)cc2)O3)cc1	none (no result: Wnt act, MITF act)
COc1cccc(/C=N/NC(=O)CCCC(=O)Nc2ccc(Br)cc2)c1	none (no result: esBAF inh, MLL AF4-AF9 inh, Ecoli rRNA inh)
COc1ccc(C2=NOC(C)(c3sc(-c4ccc(Cl)cc4)nc3C)C2)cc1 (stereo not drawn)	none (no result: esBAF inh, MITF act)
O=C(O)c1ccc([N+](=O)[O-])nc1	none (no result: MITF act)
C[C@@H]1CN([C@@H](C)CO)C(=O)c2cccc(NS(C)(=O)=O)c2O[C@@H]1CN(C)Cc1ccc(C(=O)O)cc1	none (no result: Wnt act, MITF act)
O=C(c1cc(-c2ccc(Cl)c(Cl)c2)on1)N1CCCCC1	esBAF inh 56, MITF act 104 (no result: Wnt act, MLL AF4-AF9 inh, Ecoli rRNA inh)
CC1=CCC(COC(=O)Nc2ccccc2)CC1 (stereo not drawn)	esBAF inh 84.1, MITF act 125.5 (no result: MLL AF4-AF9 inh, Ecoli rRNA inh)
O=C(NC(=S)Nc1ccccc1N1CCOCC1)c1cccs1	Ecoli rRNA inh -29 (no result: esBAF inh)
Cc1ccn2c(Cc3ccccc3)c(-c3ccc(F)cc3)nc2c1	esBAF inh 45 (no result: MITF act)
CCCN1C[C@H](C)[C@@H](OC)CN(C)C(=O)c2ccc(NC(=O)c3cccc(F)c3)cc2OC[C@@H]1C	MLL AF4-AF9 inh 39 (no result: Wnt act, MITF act)
CC(C)C(=O)NC(=S)Nc1nnn(C)n1	none (no result: Wnt act, esBAF inh, MLL AF4-AF9 inh, Ecoli rRNA inh)
CCNC(=O)COc1ccc(F)cc1C(=O)c1cnn(-c2ccccc2)c1	none
CCOc1ccc2nc(N3C(=O)CNC3=S)sc2c1	Wnt act 51 (no result: MITF act)
COC(=O)c1ccc2c(c1)N(C)CCS2	none
Cc1ccccc1C(=O)NC1CC2CCCC(C1)N2CC(C)C (stereo not drawn)	none (no result: MITF act)
Cc1ccc(NC(=O)COC(=O)c2cccnc2Cl)cc1S(=O)(=O)N1CCOCC1	Ecoli rRNA inh -25
CCC(=O)N1C[C@H](C)[C@H](OC)CN(C)C(=O)c2cc(NS(=O)(=O)CC)ccc2OC[C@H]1C	none (no result: Wnt act, MITF act)
CCOC(=O)C1C(=O)C=C(c2cccs2)CC1c1ccccc1C (stereo not drawn)	none (no result: Wnt act, esBAF inh, MLL AF4-AF9 inh, Ecoli rRNA inh)
CCCOc1cccc(OCC(=O)Nc2nc3ccccc3[nH]2)c1	none (no result: esBAF inh)
N#Cc1nc(COc2cccc(Cl)c2)oc1NCc1ccco1	esBAF inh 51
C=C(C)C(=O)Oc1ccc(N=Nc2ccc(C)cc2)ccc1=O	MLL AF4-AF9 inh 28 (no result: Ecoli rRNA inh, MITF act)
CN(C)c1ccc(-c2csc(C(C)(O)c3cccc(F)c3)n2)cc1 (stereo not drawn)	esBAF inh 45 (no result: MITF act)
COc1ccc(OC)c(NC(=O)NCCc2cccc(Cl)c2)c1	Wnt act 60 (no result: esBAF inh)
O=C(Nc1ncc(Cc2cccc(Cl)c2)s1)C1CCCO1 (stereo not drawn)	MITF act 97 (no result: Wnt act, esBAF inh, MLL AF4-AF9 inh, Ecoli rRNA inh)
N#C[C@@H]1[C@H](c2ccccc2)[C@H](CO)N1C(=O)C1CCCC1	none (no result: Wnt act, MITF act)
OC(c1cccc(F)c1)c1ncc(-c2ccc3ccccc3c2)[nH]1 (stereo not drawn)	esBAF inh 73.6 (no result: MITF act)
CCCNc1c(N)n(-c2ccccc2)c(=O)[nH]c1=O	none (no result: MLL AF4-AF9 inh, Ecoli rRNA inh)
COc1cc(/C=C2\C(=O)N(c3cccc(C(=O)O)c3)N=C2C)ccc1OCc1ccccc1	esBAF inh 52 (no result: MITF act)
Cc1ccc2[nH]c3c(c2c1)CNCC3	none

From PubChem BioAssay
